The structures appear in SMILES notation. Values joined by “and” are separate entries in the source; they are usually repeats but may differ in a detail not shown here. Equal values may be shown once. Read-outs that look alike come from different tables or passages of the source.

For one experiment, the system named is ACVR2A. Particulars: concentration: 1 μM, replicates: in singlicate; n = 1.
Another experiment deals with ACVR2B. Particulars: concentration: 1 μM, replicates: in singlicate, n = 1.
The next experiment concerns ACVRL1. Particulars: concentration: 1 μM, replicates: in singlicate, n = 1.
The next experiment relates to T1, ADCK3.
T1 construct: gene CABC1
Particulars: concentration: 1 μM, replicates: in singlicate; n = 1.

A further experiment relates to ADCK4. To be noted: concentration: 1 μM, replicates: in singlicate, n = 1.
A further experiment has as its system AKT1. To be noted: concentration: 1 μM, replicates: in singlicate, n = 1.
The test system of a further experiment is AKT2. Particulars: concentration: 1 μM, replicates: in singlicate, n = 1.
For another experiment, the system named is AKT3. Particulars: concentration: 1 μM, replicates: in singlicate, n = 1.
The test system of the next experiment is ALK. To be noted: concentration: 1 μM, replicates: in singlicate, n = 1.
A further experiment concerns T2, AMPK-alpha1.
T2 construct: gene PRKAA1
Particulars: concentration: 1 μM, replicates: in singlicate, n = 1.

For the next experiment, the system named is T3, AMPK-alpha2.
T3 construct: gene PRKAA2
To be noted: concentration: 1 μM, replicates: in singlicate, n = 1.

The subject of the next experiment is ANKK1. To be noted: concentration: 1 μM, replicates: in singlicate; n = 1.
A further experiment deals with T4, ARK5.
T4 construct: gene NUAK1
To be noted: concentration: 1 μM, replicates: in singlicate, n = 1.

For a further experiment, the system named is T5, ASK1.
T5 construct: gene MAP3K5
Particulars: concentration: 1 μM, replicates: in singlicate, n = 1.

Another experiment relates to T6, ASK2.
T6 construct: gene MAP3K6
To be noted: concentration: 1 μM, replicates: in singlicate; n = 1.

The next experiment concerns AURKA. Particulars: concentration: 1 μM, replicates: in singlicate, n = 1.
A further experiment has as its system AURKB. Particulars: concentration: 1 μM, replicates: in singlicate, n = 1.
The next experiment relates to AURKC. To be noted: concentration: 1 μM, replicates: in singlicate, n = 1.
The next experiment relates to AXL. To be noted: concentration: 1 μM, replicates: in singlicate, n = 1.
A further experiment concerns T7, BIKE.
T7 construct: gene BMP2K
To be noted: concentration: 1 μM, replicates: in singlicate, n = 1.
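Further: KINOMEscan kinase panel screen.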

For `Cc1cccc(-c2nc(Nc3ccc4ncsc4c3)c3ccccc3n2)n1` [GW867588], the “%Inh” value with ACVR2A was found to be 0%; with ACVR2B it was 2%; with ACVRL1, 0%; in the experiment on ADCK3, 0%; in the experiment on ADCK4, 0%; in the experiment on AKT1 it was 12%. The “%Inh” value was found to be 0% in the experiment on AKT2; 0% in the experiment with AKT3; 0% in the experiment on ALK; 19% in the experiment on AMPK-alpha1; 0% with AMPK-alpha2; 0% in the experiment with ANKK1. In addition, the “%Inh” value in the experiment with ARK5 was found to be 0%; in the experiment on ASK1 it was 15%; in the experiment with ASK2, 20%; in the experiment with AURKA, 22%; in the experiment on AURKB, 8%; in the experiment on AURKC, 0%. Moreover, the “%Inh” value with AXL and in the experiment with BIKE was 0% each time.

`Cl.Cl.Cl.Fc1ccc(-c2ncn(C3CCNCC3)c2-c2ccnc(Nc3ccccc3)n2)cc1` [SB-238039]: the “%Inh” value in the experiment with ACVR2A was 0%; with ACVR2B (1 µM) it was 0% and 18%; in the experiment with ACVRL1 (1 µM), 20% and 17%; in the experiment with ADCK3 it was 0%; in the experiment on ADCK4 (1 µM), 25% and 1%; with AKT1 (1 µM) it was 21% and 0%. The “%Inh” value is 10% and 7% in the experiment with AKT2 (1 µM); 24% and 37% in the experiment with AKT3 (1 µM); 21% and 0% with ALK (1 µM); 15% and 2% with AMPK-alpha1 (1 µM); 17% and 0% in the experiment with AMPK-alpha2 (1 µM); 0% with ANKK1. For the same molecule, the “%Inh” value was 9% and 10% in the experiment with ARK5 (1 µM); 34% and 1% with ASK1 (1 µM); 0% in the experiment with ASK2; 16% and 36% in the experiment on AURKA (1 µM); 25% and 0% with AURKB (1 µM); 0% and 19% in the experiment on AURKC (1 µM). The “%Inh” value with AXL (1 µM) was 0% and 44%; in the experiment with BIKE (1 µM) it was 0% and 9%.

Turning to `CNc1ncnc2[nH]ncc12` [SKF-18355], the “%Inh” value is on record as 4% in the experiment with ACVR2A; 40% with ACVR2B; 0% with ACVRL1; 0% in the experiment on ADCK3; 10% in the experiment on ADCK4; 0% in the experiment with AKT1. Besides, the “%Inh” value is reported as 0% with AKT2; 4% in the experiment on AKT3; 0% in the experiment on ALK; 0% with AMPK-alpha1; 0% with AMPK-alpha2; 0% in the experiment with ANKK1. The “%Inh” value with ARK5 is 0%; in the experiment with ASK1, 0%; in the experiment on ASK2, 0%; in the experiment with AURKA, 2%; in the experiment with AURKB, 34%; in the experiment on AURKC, 0%. Also, the “%Inh” value in the experiment with AXL and with BIKE was 0% in each case.

Turning to `CCc1nc(-c2cccc(C)c2)c(-c2ccnc(NCc3ccccc3)c2)s1`, the “%Inh” value in the experiment with ACVR2A was determined as 11%; in the experiment with ACVR2B it was 0%; in the experiment on ACVRL1, 0%; with ADCK3, 15%; in the experiment on ADCK4, 0%; in the experiment on AKT1, 4%. Moreover, the “%Inh” value in the experiment with AKT2 is 22%; with AKT3 it was 0%; in the experiment with ALK, 0%; in the experiment with AMPK-alpha1, 3%; with AMPK-alpha2 it was 5%; with ANKK1, 0%. Further, the “%Inh” value came out at 15% in the experiment on ARK5; 0% in the experiment with ASK1; 0% in the experiment with ASK2; 0% with AURKA; 14% in the experiment on AURKB; 0% in the experiment with AURKC. Further, the “%Inh” value in the experiment on AXL and in the experiment with BIKE was 0% in each case.

As to `Cl.Oc1cccc(Nc2ccnc3cc(-c4ccncc4)ccc23)c1` [GW494601], the “%Inh” value in the experiment with ACVR2A was found to be 97.2%; with ACVR2B it was 95%; with ACVRL1, 81%; with ADCK3 it was 1%; in the experiment on ADCK4, 68%; in the experiment on AKT1, 0%. Besides, the “%Inh” value in the experiment with AKT2 was 0%; in the experiment on AKT3 it was 0%; with ALK, 47%; in the experiment on AMPK-alpha1 it was 0%; with AMPK-alpha2 it was 0%; with ANKK1, 43%. Moreover, the “%Inh” value in the experiment on ARK5 is given as 9%; in the experiment on ASK1, 0%; in the experiment on ASK2, 0%; with AURKA, 23%; in the experiment with AURKB, 43%; in the experiment on AURKC, 32%. For the same molecule, the “%Inh” value in the experiment on AXL worked out at 21%; in the experiment on BIKE, 7%.

Values taken from article PMC5540273 (PLoS ONE, 2017).
